This passage reports growth results from PubChem BioAssay (NCI).

The panel holds about 83,000 compounds, 20% with a hit somewhere; the sample as a whole holds those more often.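 Cell lines were cultured in 96-well plates, exposed to a single compound concentration, and assessed for percent growth 48 hours later.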 Values without a mark were called inactive. Active and inactive are the calls of the source. How the source made its calls: active means growth percent below 10; inactive means the rest.

Some test systems named below: HCT-15 colon; HT29 colon; SNB-75 CNS; SNB-19 CNS; U251 CNS; PC-3 prostate; SK-MEL-5 melanoma; UACC-62 melanoma; LOX IMVI melanoma; SK-MEL-28 melanoma; SK-MEL-2 melanoma; EKVX NSCLC; SN12C renal; UO-31 renal; TK-10 renal; ACHN renal; CAKI-1 renal; A498 renal; CCRF-CEM leukemia; MOLT-4 leukemia.
Common to all, as to test: NCI-60 one-dose screen, 48 h (100 = growth as untreated, 0 = no growth, -100 = all killed)
Conditions in all cases: 10 µM unless noted

Turning to `CCOC(=O)c1c(-c2ccc(Cl)cc2)c(C#N)c2c(C#N)c(N)nn2c1N`, the growth was 47.2% in the assay on HCT-15 colon; 49.7% in the assay on HT29 colon; 79.8% with SNB-75 CNS; 74.7% in the assay with SNB-19 CNS; 66.4% in the assay with U251 CNS; 59.3% in the assay with PC-3 prostate. In addition, the growth in the assay with SK-MEL-5 melanoma is 52.3%; in the assay on UACC-62 melanoma, 46.4%; in the assay on LOX IMVI melanoma, 65.8%; in the assay with SK-MEL-28 melanoma, 62.6%; in the assay with SK-MEL-2 melanoma it was 52.5%; in the assay on EKVX NSCLC, 60.1%. The growth in the assay with SN12C renal was 79.1%; in the assay with UO-31 renal, 66.4%; in the assay with TK-10 renal, 84.4%; in the assay with ACHN renal, 72%; in the assay with CAKI-1 renal, 66%; in the assay on A498 renal, 29.3%. Moreover, the results for the growth with CCRF-CEM leukemia and in the assay with MOLT-4 leukemia were 30.5% and 25.6%, respectively.

`C=C(C)[C@@H]1CC[C@]2(CO)CC[C@]3(C)[C@H](CC[C@@H]4[C@@]5(C)CCC(NCCc6ccc(O)cc6)C(C)(C)[C@@H]5CC[C@]43C)[C@@H]12` (stereo not given in full): the growth in the assay on HCT-15 colon was -92.8% (active); in the assay on HT29 colon, -87.9% (active); in the assay on SNB-75 CNS, -86.7% (active); with SNB-19 CNS it was -82.1% (active); in the assay on U251 CNS, -94.2% (active); in the assay with PC-3 prostate it was -84.2% (active). For the same molecule, the growth in the assay with SK-MEL-5 melanoma is -95.4% (active); in the assay on UACC-62 melanoma it was -89.3% (active); in the assay on LOX IMVI melanoma it was -96.8% (active); with SK-MEL-28 melanoma it was -88.8% (active); with SK-MEL-2 melanoma it was -85% (active); with EKVX NSCLC it was -52.1% (active). The growth was -88.9% (active) in the assay with SN12C renal; -96.9% (active) with UO-31 renal; -94.5% (active) in the assay with TK-10 renal; -100% (active) in the assay with ACHN renal; -58.5% (active) in the assay with CAKI-1 renal; 6.99% (active) in the assay on A498 renal. For the same molecule, the values for the growth with CCRF-CEM leukemia and with MOLT-4 leukemia were -41.3% (active) and -43.8% (active), respectively.

In the case of `COC1=CC(c2ccc[nH]2)=N/C1=C\c1[nH]c(C)c(CC(=O)OCc2ccccc2)c1C`, the growth was -11% (active) in the assay with HCT-15 colon; 4.42% (active) with HT29 colon; -7.14% (active) with SNB-75 CNS; 23.5% in the assay on SNB-19 CNS; -21% (active) in the assay on U251 CNS; 2.94% (active) with PC-3 prostate. The growth in the assay with SK-MEL-5 melanoma was -91.5% (active); with UACC-62 melanoma, -31.7% (active); in the assay on LOX IMVI melanoma, -75.4% (active); in the assay with SK-MEL-28 melanoma, -18.2% (active); in the assay with SK-MEL-2 melanoma, -38.6% (active); in the assay with EKVX NSCLC, 5.59% (active). Also, the growth is 6.3% (active) in the assay on SN12C renal; -69% (active) with UO-31 renal; 4.1% (active) in the assay with TK-10 renal; -9.81% (active) in the assay on ACHN renal; 0.261% (active) in the assay on CAKI-1 renal; -11.9% (active) in the assay on A498 renal. Moreover, the figures for the growth in the assay on CCRF-CEM leukemia and in the assay on MOLT-4 leukemia were 4.82% (active) and 2.34% (active), respectively.

With `Cc1[nH]c(C(=O)Nc2ccc(C(N)=O)cc2NC(C)C)c(Cl)c1Cl`, the growth was 92.9% with HCT-15 colon; 106% in the assay with HT29 colon; 69% with SNB-75 CNS; 103% in the assay on SNB-19 CNS; 91.4% in the assay with U251 CNS; 77.4% in the assay on PC-3 prostate. For the same molecule, the growth in the assay on SK-MEL-5 melanoma is 88.1%; in the assay with UACC-62 melanoma, 91.4%; with LOX IMVI melanoma it was 96.2%; with SK-MEL-28 melanoma, 105%; in the assay on SK-MEL-2 melanoma, 101%; in the assay with EKVX NSCLC it was 87%. For the same molecule, the growth with SN12C renal was 105%; in the assay on UO-31 renal, 66%; with TK-10 renal, 120%; in the assay with ACHN renal, 96.5%; with CAKI-1 renal, 94.1%; in the assay with A498 renal, 69.7%. The values for the growth in the assay with CCRF-CEM leukemia and with MOLT-4 leukemia were 94.2% and 86%, respectively.

With `COCC[C@H]1CCC/C=C/[C@@H]2C[C@H](O)C[C@H]2[C@H](O)/C=C/C(=O)O1`, the growth in the assay on HCT-15 colon is 9.76% (active); in the assay with HT29 colon it was -13.8% (active); in the assay on SNB-75 CNS it was 33.9%; with SNB-19 CNS, 30.2%; in the assay with U251 CNS, 15.5%; with PC-3 prostate, 20.5%. Also, the growth in the assay on SK-MEL-5 melanoma was -92% (active); in the assay with UACC-62 melanoma, 21.7%; with LOX IMVI melanoma, -62.3% (active); with SK-MEL-28 melanoma, 0.149% (active); in the assay with SK-MEL-2 melanoma, -3.55% (active); in the assay with EKVX NSCLC it was 4.95% (active). The growth in the assay on SN12C renal was 8.16% (active); in the assay on UO-31 renal, 10.9%; with TK-10 renal it was -38.5% (active); with ACHN renal, 4.75% (active); in the assay on CAKI-1 renal it was -18.6% (active); with A498 renal it was -31.1% (active). The figures for the growth with CCRF-CEM leukemia and in the assay with MOLT-4 leukemia were 17.6% and 7.61% (active), respectively.

`CCN(CC)CCOc1nc2c3ccc(Cl)cc3nn2c2ccccc12`: the growth with HCT-15 colon was 4.7% (active); with HT29 colon it was 15.2%; in the assay with SNB-75 CNS, 33.5%; with SNB-19 CNS it was 24.2%; with U251 CNS, 16.4%; with PC-3 prostate, 34.1%. Besides, the growth in the assay with SK-MEL-5 melanoma is 51.3%; in the assay on UACC-62 melanoma it was 9.05% (active); in the assay on LOX IMVI melanoma, -47.2% (active); in the assay on SK-MEL-28 melanoma, 44.8%; in the assay on SK-MEL-2 melanoma it was 72.5%; in the assay on EKVX NSCLC, 28.9%. The growth is 19.9% in the assay on SN12C renal; -13.2% (active) in the assay on UO-31 renal; 51% in the assay with TK-10 renal; 8.93% (active) with ACHN renal; 16.5% with CAKI-1 renal; -12.2% (active) in the assay on A498 renal. For the same molecule, the growth with CCRF-CEM leukemia was 30.6%; with MOLT-4 leukemia, 10.9%.

Regarding `CC(=O)N/C(=C1/OC(C(O)C(O)C(O)CO)CN1C)[P+](c1ccccc1)(c1ccccc1)c1ccccc1` (stereo not given), the growth in the assay on HCT-15 colon was 98.5%; with HT29 colon it was 115%; in the assay with SNB-75 CNS, 75.3%; with SNB-19 CNS, 91.2%; with U251 CNS, 98%; in the assay with PC-3 prostate, 98.2%. Besides, the growth was 95.5% in the assay on SK-MEL-5 melanoma; 98.6% with UACC-62 melanoma; 98.2% with LOX IMVI melanoma; 106% with SK-MEL-28 melanoma; 99.5% in the assay on SK-MEL-2 melanoma; 90.3% in the assay with EKVX NSCLC. The growth in the assay with SN12C renal was 96.2%; in the assay with UO-31 renal, 79.4%; in the assay with TK-10 renal, 104%; with ACHN renal, 100%; in the assay with CAKI-1 renal, 90.6%; in the assay on A498 renal it was 120%. The growth is 97.1% in the assay with CCRF-CEM leukemia and 102% in the assay on MOLT-4 leukemia.
